# According to ChEMBL document CHEMBL3988442, “University of Dundee, Small-Polar-MMV Screening Library” (2021):
# Screen size: about 69,000 compounds; about 1,000 (1.4%) showed an effect of 50% or more. For the sample, strong results were picked, then their nearest neighbours and some compounds at random.
# Test system: Leishmania donovani
# Experiment: Leishmania intramacrophage assay
# Assay type: functional, organism-based
# Set-up: scale not given: in the data most compounds retested in dose-response had high values
smiles,measurement,setting,value
COc1cccc(Cn2cc(C3=CCN(CCO)CC3)cn2)c1,Percent Effect,"30.3 µM, […]",22.79%
COc1ccc(-n2nnnc2C2(NCc3ccco3)CCCCC2)cc1,Percent Effect,"30.3 µM, […]",-17.59%
OCCN1CCC(F)(F)C2(CCN(c3cccnc3)C2)C1 (stereo not drawn),Percent Effect,"30.3 µM, […]",51.95%
Cc1ccc(N2CCC3(CN(CCO)CCC3(F)F)C2)nn1.O=C(O)C(F)(F)F (stereo not drawn),Percent Effect,"30.3 µM, […]",39.18%
FC1(F)CCNCC12CCN(c1cccnc1)C2.O=C(O)C(F)(F)F.O=C(O)C(F)(F)F (stereo not drawn),Percent Effect,"30.3 µM, […]",9.392%
COCCN1C[C@@H]2CN(Cc3cccc(C)n3)C[C@@H]2C1=O.O=C(O)C(F)(F)F,Percent Effect,"30 µM, 30.03 µM",25.64%
CC(C)CN1CCC2(COCc3cnc(-c4ccccc4)nc32)C1.O=C(O)C(F)(F)F (stereo not drawn),Percent Effect,"30.3 µM, […]",36%
Cl.Cl.O=c1[nH]c2ncccc2n1C1CCNCC1,Percent Effect,"30.3 µM, […]",13.74%
COc1ccccc1CCN(C)Cc1nc(N)nc(N(C)C)n1,Percent Effect,"30.3 µM, […]",17.72%
Cc1ccc(CN2C[C@@H]3[C@@H](C2)OCC(=O)N3Cc2ccncc2)s1.O=C(O)C(F)(F)F.O=C(O)C(F)(F)F,Percent Effect,"30.3 µM, […]",15.08%
O=C(O)C(F)(F)F.O=C(O)C(F)(F)F.O=C1[C@H]2CN(Cc3ccncc3)C[C@H]2CN1c1ccsc1,Percent Effect,"30.3 µM, […]",21.46%
CCCc1nc(N2CCCC3(CCNC3)C2)c2cnn(C)c2n1 (stereo not drawn),Percent Effect,"30.3 µM, […]",-7.107%
Cn1ncc2c(N3CCCN4CCC[C@H]4C3)nc(C(C)(C)C)nc21,Percent Effect,"30.3 µM, […]",-35.36%
Cn1ncc2c(N3CCCC4(CCNC4)C3)nc(C(C)(C)C)nc21 (stereo not drawn),Percent Effect,"30.3 µM, […]",88.19%
O=C(N1CCCO1)[C@@]12CCO[C@@H]1CCN(Cc1cccnc1)C2.O=C(O)C(F)(F)F.O=C(O)C(F)(F)F,Percent Effect,"30.3 µM, […]",13.9%
CCO[C@H]1CN(CC2CC2)[C@@H]2CCCO[C@H]12.O=C(O)C(F)(F)F,Percent Effect,"30.3 µM, […]",13.63%
Cc1ncsc1CN1C[C@@H]2CCCO[C@@H]2[C@H](Nc2ccccn2)C1.O=C(O)C(F)(F)F.O=C(O)C(F)(F)F,Percent Effect,"30.3 µM, […]",-3.269%
COc1cc2nc(NCc3ccc(C)nc3)nc(N)c2cc1OC,Percent Effect,"30.3 µM, […]",62.6%
COc1cc(CNCC(O)c2ccccc2F)cc2c1OCO2 (stereo not drawn),Percent Effect,30 µM,34.29%
Cc1nc(CN2C[C@@H]3CN(C(=O)c4ccncc4)C[C@@H]3C2)cs1,Percent Effect,"30.3 µM, […]",-18.13%
Cc1ccc(C(=O)N2C[C@H]3CNC[C@H]3C2)cn1,Percent Effect,"30.3 µM, […]",-11.07%
Cc1ccc(C(=O)N2C[C@H]3CN(Cc4csc(C)n4)C[C@H]3C2)cn1,Percent Effect,"30.3 µM, […]",58.41%
O=C(NC[C@]12COC[C@H]1CN(Cc1cccnc1)C2)c1ccno1.O=C(O)C(F)(F)F.O=C(O)C(F)(F)F,Percent Effect,"30 µM, 30.03 µM",19.24%
Cc1ccccc1-n1nc(C)c(CN(C)C(C)Cc2ccccn2)c1C.O=C(O)CC(O)(CC(=O)O)C(=O)O (stereo not drawn),Percent Effect,"30.3 µM, […]",17.55%
CC(C)(O)c1cn(C[C@H]2C[C@@H]3CCN2C[C@@H]3C(=O)N2CCOCC2)nn1,Percent Effect,"30.3 µM, […]",75.59%
CC(C)(C)c1cn(C[C@H]2CC3CCN2C[C@@H]3C(=O)N2CCOCC2)nn1 (stereo partly drawn),Percent Effect,"30.3 µM, […]",-15.57%
COCc1cn(C[C@H]2C[C@@H]3CCN2C[C@@H]3C(=O)N2CCOCC2)nn1,Percent Effect,"30.3 µM, […]",-19.8%
CN(CC1Cc2ccccc2CN1C)C(=O)Cc1cccs1 (stereo not drawn),Percent Effect,"30.3 µM, […]",58.51%
CN(C)[C@@H]1CN(C(=O)Cc2cccs2)[C@@H]2CCCO[C@H]12.O=C(O)C(F)(F)F,Percent Effect,"30.3 µM, […]",-12.28%
CN(C)CCN1CCN(Cc2cccs2)Cc2cccnc21.O=C(O)C(F)(F)F.O=C(O)C(F)(F)F.O=C(O)C(F)(F)F,Percent Effect,"30.3 µM, […]",-2.293%
CCCN1CCC(c2nc3ccc(C)cn3n2)CC1.O=C(O)C(F)(F)F,Percent Effect,"30.3 µM, […]",17.32%
O=C(O)C(F)(F)F.O=C(O)C(F)(F)F.c1ccc(CN2CCN3C[C@H](Oc4cncnc4)C[C@H]3C2)nc1,Percent Effect,"30.3 µM, […]",2.199%
COCCn1cc(C(=O)NCCS(N)(=O)=O)c2ccccc21,Percent Effect,"30.3 µM, […]",59.49%
Fc1cccnc1O[C@H]1CN(Cc2ccoc2)[C@@H]2CCCO[C@H]12.O=C(O)C(F)(F)F.O=C(O)C(F)(F)F,Percent Effect,"30.3 µM, […]",9.385%
N#Cc1ccc(NC2CCN(c3ncccn3)CC2)cc1Cl,Percent Effect,"30.3 µM, […]",-22.27%
CCOc1ccc(C2SCC(=O)Nc3c2c(=O)[nH]n3C(C)C)cc1 (stereo not drawn),Percent Effect,"30.3 µM, […]",-0.8562%
c1ccc(CN2C[C@@H]3OCCN(c4cccnc4)[C@@H]3C2)nc1,Percent Effect,"30.3 µM, […]",55.81%
CC(C)N1CC[C@@H]2OC[C@H](C(=O)Nc3cccnc3)C[C@@H]2C1.O=C(O)C(F)(F)F.O=C(O)C(F)(F)F,Percent Effect,"30.3 µM, […]",-12.98%
CC(C)(O)CNc1ccc(C#N)c(C(F)(F)F)c1,Percent Effect,"30.3 µM, […]",100.1%
c1ccc(N2CCCC3(CCN(Cc4nccs4)C3)C2)nc1 (stereo not drawn),Percent Effect,"30 µM, 30.03 µM",40.77%
Cc1nc(C2(NCc3cccc(F)c3F)CCCCC2)no1,Percent Effect,"30.3 µM, […]",15.79%
COCC1CN(c2ccc(C#N)c(Cl)c2)CCO1 (stereo not drawn),Percent Effect,"30.3 µM, […]",27.15%
COc1ncccc1CN1C[C@H]2CCN(c3ncccn3)C[C@H]2C1.O=C(O)C(F)(F)F,Percent Effect,"30.3 µM, […]",28.82%
Cc1noc(C)c1CN1CCCC2(CCN(C(=O)NC3CC3)C2)C1.O=C(O)C(F)(F)F (stereo not drawn),Percent Effect,"30 µM, 30.03 µM",17.52%
O=C(O)C(F)(F)F.O=C(O)C(F)(F)F.O=C(c1ccco1)N1CCN2C[C@H](OCc3cccnc3)C[C@H]2C1,Percent Effect,"30.3 µM, […]",15.93%
Cl.NC(CC1CCCCC1)c1ccccc1 (stereo not drawn),Percent Effect,"30.3 µM, […]",68.07%
O=C(O)C(F)(F)F.O=C(O)C(F)(F)F.c1cnc(N2CCCC3(CCN(CC4CC4)C3)C2)nc1 (stereo not drawn),Percent Effect,"30.3 µM, […]",29.01%
CN1C[C@H](NC(=O)c2cscn2)[C@@H]2OCCC[C@@H]21.O=C(O)C(F)(F)F,Percent Effect,"30.3 µM, […]",54.94%
Cc1cc(CNC2(c3ccccc3)CCCCC2)on1,Percent Effect,"30.3 µM, […]",51.47%
Cc1cc(CNC2(c3ccccc3)CCCCC2)no1,Percent Effect,"30.3 µM, […]",4.963%
Cl.Cl.c1cc(COC[C@@H]2CCC[C@@]23CNCCO3)ccn1,Percent Effect,"30 µM, 30.03 µM",8.265%
O=C(O)C(F)(F)F.O=C(O)C(F)(F)F.c1cncc(CO[C@H]2CN(Cc3ccco3)[C@@H]3COC[C@H]23)c1,Percent Effect,"30.3 µM, […]",63.54%
CC(C)(C)NC(=O)CNc1ccc(C#N)c(C(F)(F)F)c1,Percent Effect,"30.3 µM, […]",3.3%
Cl.O=C(N[C@H]1CN[C@H]2CCCO[C@H]21)c1cscn1,Percent Effect,"30 µM, 30.03 µM",25.22%
CCS(=O)(=O)N1CCc2c(COCCN(C)C)cncc2C1.O=C(O)C(F)(F)F.O=C(O)C(F)(F)F,Percent Effect,"30.3 µM, […]",30.88%
COCCN1C[C@@H]2OCCN(c3ccnc(N(C)C)n3)[C@@H]2C1,Percent Effect,"30.3 µM, […]",23.22%
CCCN1CCC[C@]2(CCC(=O)N2Cc2ccncc2)[C@H]1CC.O=C(O)C(F)(F)F.O=C(O)C(F)(F)F,Percent Effect,"30.3 µM, […]",-2.592%
Fc1cccc(CN2C[C@@H]3CN(c4ncccn4)C[C@@H]3C2)c1.O=C(O)C(F)(F)F.O=C(O)C(F)(F)F,Percent Effect,"30.3 µM, […]",8.696%
